{
  "source": "PubChem BioAssay AID1347081",
  "about": "(National Center for Advancing Translational Sciences (NCATS), 2019)",
  "note": "Inconclusive results are not listed. Unmarked numbers belong to inactive results. The source made the active and inactive calls. The call rests on the fitted dose curve.",
  "data": [
    {"experiment": "qHTS for Inhibitors of the Functional Ribonucleoprotein Complex (vRNP) of Lassa (LASV) Arenavirus: Viability assay - alamar blue signal for LASV Confirmatory Screen", "settings": "LASV vRNP counter-screen cells; series mostly up to 53.9 µM; activity change, negative = decreased viability: at the top concentration", "values": [
      {"smiles": "CC(C)=CCC/C(C)=C/CC/C(C)=C/CC[C@]1(C)CCc2c(C)c(O)c(C)c(C)c2O1", "activity change, negative = decreased viability": "6.56% [at 6 µM]"},
      {"smiles": "Cn1cc(-c2ccncc2)c(-c2ccc(OCc3ccc4ccccc4n3)cc2)n1", "Potency": "21.7 µM (active)"},
      {"smiles": "CCC[C@H](N[C@@H](C)C(=O)N1[C@@H]2CCCC[C@H]2C[C@H]1C(=O)O)C(=O)OCC", "activity change, negative = decreased viability": "-18.7%"},
      {"smiles": "S=C(NCc1ccc2c(c1)OCO2)N1CCN(c2ncnc3c2oc2ccccc23)CC1", "Potency": "8.85 µM (active)"},
      {"smiles": "Fc1ccc(CNc2ncnc3ccc(F)cc23)cc1", "Potency": "15.3 µM (active)"},
      {"smiles": "CC(O)C(O)[C@H]1CNc2nc(N)[nH]c(=O)c2N1", "note": "(stereo partly drawn)", "activity change, negative = decreased viability": "25.3%"},
      {"smiles": "CCOC(=O)OCC/C(SC(=O)OCC)=C(\\C)N(C=O)Cc1cnc(C)nc1N", "activity change, negative = decreased viability": "-11.9%"},
      {"smiles": "Cc1cnc(NC(=O)C2=C(O)c3ccccc3S(=O)(=O)N2C)s1", "activity change, negative = decreased viability": "-18%"}
    ]}
  ]
}
